# Source: the supplement of paper PMC13392028
# Test system: PvIESI-1 RRM domain (Plasmodium vivax PVP01_0939900 aa 896-1203, GST fusion)
# Experiment: RBNS R-value (6-mer enrichment in protein-bound RNA vs input library) (ratio); higher = stronger binding preference; the methods of the paper give 50 / 100 / 500 nM protein instead
# Experimental: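 RNA Bind-n-Seq: recombinant GST-tagged IESI-1 RRM domain was incubated at room temperature with a random 40-nt in vitro transcribed RNA library at 250, 500 or 1000 nM protein. Bound RNA was pulled down on glutathione beads and sequenced. R-value is the enrichment of each 6-mer in the bound RNA relative to the input library. Each 6-mer sits inside the random 40-mer context, not as an isolated oligo. Values are replicate 1 only.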
Sequence,RBNS R-value (protein concentration: 250 nM),RBNS R-value (protein concentration: 500 nM),RBNS R-value (protein concentration: 1000 nM)
AUGAUU,4.49,4.79,4.59
GCUGAU,2.62,2.82,2.68
CCUGAU,3.03,3.36,3.13
GAUUUU,2.5,2.64,2.47
UAUGAU,3.09,3.27,3.27
GAUUGA,2.27,2.42,2.29
GUGAUU,2.96,3.22,3.1
GCCCGA,1.45,1.67,1.67
UUGAUA,2.87,3.36,3.32
GAUGGG,2.02,2.1,2.01
ACCCGA,1.44,1.74,1.74
GAUGAA,2.73,2.89,2.83
AGUGAU,2.41,2.69,2.63
